# High-throughput results: PubChem, National Center for Advancing Translational Sciences (NCATS)
# BAZ2B inh = BAZ2B (human) inhibition; AlphaScreen BAZ2B-H3K14Ac peptide displacement; Potency, µM (top dose mostly 114 µM), without a hit: at the top dose activity change, negative = inhibition, usual class: inhibitors; hit rate 4.4% among 360,000; AID 504333; further: potency means the concentration at half of the fitted maximal effect; on the % scale 0 is the no-effect control and ±100 the full control effect; nearly all actives have a fitted effect of over 60% in size
#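 BAZ2B (50 nM) with biotin-H3(5-23)K14Ac peptide (50 nM) in PBS pH 7.4, 0.01% Tween-20, preformed 30 min, then compound 30 min at room temperature; top concentration 110uM. AlphaScreen streptavidin donor/nickel chelate acceptor beads (10 ug/mL final), 20 min dark, signal read.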
# HP1b chromo inh = HP1-beta chromodomain-methylated histone interaction inhibition. P83916. AlphaScreen HP1-beta / biotin-H3K9me3 peptide binding. Potency, µM (highest dose often 114 µM), inactives show at the highest dose activity change, negative = inhibition, actives largely listed as inhibitors. hit rate 0.56% among 390,000. AID 540317; further: potency means the concentration at half of the fitted maximal effect; nearly all actives have a fitted effect of over 70% in size
# Target sequence (P83916 whole entry, looked up): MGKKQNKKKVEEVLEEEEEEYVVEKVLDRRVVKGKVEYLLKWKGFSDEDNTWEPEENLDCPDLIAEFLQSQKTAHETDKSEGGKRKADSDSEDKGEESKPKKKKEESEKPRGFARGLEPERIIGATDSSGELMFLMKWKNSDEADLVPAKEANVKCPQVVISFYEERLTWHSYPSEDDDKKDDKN
#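 HP1-beta protein (50 nM final) preincubated 30 min at room temperature with biotinylated H3(1-18)K9me3 peptide (50 nM) in PBS pH 7.4, 0.01% Tween-20, then compound added for 30 min. AlphaScreen streptavidin donor/nickel chelate acceptor beads (10 ug/mL final), 30 min dark, luminescence read.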
# Six1-Eya2 blk = Six1/Eya2 interaction inhibition | AlphaScreen GST-Six1/His-Eya2 binding, biochemical; stronger effect = lower value | activity change, % (concentration not given with the values) | hit rate 0.56% among 360,000 | AID 651725; in the data active means activity change below about -65%; inconclusive means mostly about -30% to -63%; further: on the % scale 0 is the no-effect control and ±100 the full control effect
#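 AlphaScreen luminescence read after one hour at 37 °C in darkness. Pin-transferred compounds met GST-Six1 and His-Eya2 protein (5X stock 250 nM/500 nM) plus glutathione donor and Ni-chelate acceptor beads (5X, 50 ug/mL).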
# G9a inh = blocks human histone lysine methyltransferase G9a; G9a H3K9 monomethylation, AlphaScreen, 2 h; Potency, µM (titrated, usually from 102 µM), for inactives: at the highest dose activity, negative = inhibition, hits mostly inhibitors; hit rate 8.8% among 350,000; AID 504332; further: potency means the concentration at half of the fitted maximal effect; on the % scale 0 is the no-effect control and ±100 the full control effect; nearly all actives have a fitted effect of over 75% in size
# Target sequence (Q96KQ7 913-1193 limits assumed): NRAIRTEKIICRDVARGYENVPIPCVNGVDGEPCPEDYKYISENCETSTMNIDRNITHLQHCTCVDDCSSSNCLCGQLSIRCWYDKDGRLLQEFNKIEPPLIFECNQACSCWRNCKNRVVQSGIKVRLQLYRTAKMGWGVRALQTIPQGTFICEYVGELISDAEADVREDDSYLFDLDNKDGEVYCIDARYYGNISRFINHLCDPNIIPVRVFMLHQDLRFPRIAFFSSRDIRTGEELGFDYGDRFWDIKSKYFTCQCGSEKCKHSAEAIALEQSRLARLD
#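 G9a (20 nM) was preincubated 15 min with compound, then reacted 2 h at room temperature with 500 nM biotin-H3K9 peptide and 20 µM SAM. Monomethyl-H3K9 detected by AlphaScreen using anti-H3K9me1 antibody.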
# JMJD2A Tudor = JMJD2A Tudor domain (human) inhibition. O75164. Potency, µM (top dose mostly 114 µM), for inactives: at the highest dose activity change, negative = inhibition, hits mostly inhibitors. hit rate 4.4% among 390,000. AlphaScreen JMJD2A-Tudor / H3K4me3 peptide binding; further: potency means the concentration at half of the fitted maximal effect; on the % scale 0 is the no-effect control and ±100 the full control effect; nearly all actives have a fitted effect of over 50% in size
# CtBP-E1A blk = inhibitors of CtBP/E1A interaction; AlphaScreen GST-E1A/His-CtBP binding, 1536-well; stronger effect = lower value; hit rate 0.49% among 340,000; activity change, % (concentration not given with the values); AID 651724; in the data active means activity change below about -65%; inconclusive means mostly about -30% to -63%; further: on the % scale 0 is the no-effect control and ±100 the full control effect
#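 Steps: dispense buffer (Tris pH 8.0, NaCl 300 mM, TCEP 1 mM, BSA, Tween 20); add 5X protein mix (GST-E1A, His-CtBP, 125 nM each); pin 23 nL compound; 2 h at 37 °C, dark; add 5X beads (50 ug/mL); 1 h; read.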
# Active calls of the source: *; ? = inconclusive; nt = no result given; [ ] = remark or other dose. In the library only some 10% were active in any assay of this set; here they are far more common. Unless noted, the call rests on the fitted dose curve; in most records, active means well fitted inhibition curve with a large enough effect; inconclusive means small, poorly fitted or top-dose-only effect; inactive means no such curve, though single readings can be large or run the other way.
SMILES,BAZ2B inh,HP1b chromo inh,Six1-Eya2 blk,G9a inh,JMJD2A Tudor,CtBP-E1A blk
CC1CCCC(NC(=O)C2CCN(S(=O)(=O)N3CCCCCC3)CC2)C1C (stereo not given),5%,33%,-5,12%,-12%,5
CCN(CC)c1ccc(-n2c(O)c(C=C3N=c4ccccc4=N3)sc2=S)cc1,5%,21%,5,?,-22%,-3
COc1ccc(CCNC(=O)CS(=O)(=O)c2cn(CC(=O)N3CCCC3)c3ccccc23)cc1OC,nt,50%,4,50µM*,-2%,4
CC(=O)OCC(=O)c1ccc2ccn(C(C)=O)c2c1,-2%,35%,3,9%[59 µM],1%,2
CCC(C)NC(=O)c1c(-c2ccccc2)c(-c2ccccc2)nn(C)c1=O (stereo not given),3%,41%,nt,-34%[59 µM],-1%,nt
Fc1ccc(CN2CCN(C(c3ccccc3)c3ccccc3)CC2)cc1,50µM*,?,2,32µM*,22µM*,nt
COc1cc(/C=N/Nc2ccc(Cl)c(C(=O)O)c2)ccc1OC(=O)c1cccs1,?,-7%,-11,25µM*,?,-26
O=[N+]([O-])c1ccc(S(=O)(=O)N2CCn3cccc3C2c2ccc(Br)cc2)cc1 (stereo not given),?,-18%,nt,7.9µM*,?,nt
Cc1ccc(S(=O)(=O)N2CC=C(C(=O)NCc3ccccc3)CC2)cc1,0%,43%,2,40µM*,-4%,7
O=C(N/N=C/C(Cl)=C/c1ccc([N+](=O)[O-])cc1)C(=O)Nc1ccc(C(=O)O)cc1,?,?,-19,50µM*,-34%[11.4 µM],-98*
COc1ccc(CNC(=O)CNS(=O)(=O)c2cccc(C#N)c2)cc1OC,-15%,19%,11,50µM*,-20%,9
CCOC(=O)C1(CCOc2ccccc2)CCN(Cc2ccc(O)c(OCC)c2)CC1,0%,13%,-6,79µM*,?,-7
Cc1ccc(S(=O)(=O)Nc2cc(Br)cc3cccnc23)cc1,nt,57%,nt,nt,1%,nt
CCOC(=O)CCN(Cc1sccc1C)S(=O)(=O)c1ccc(F)cc1,45%,153%,42,42%[59 µM],23%,50
O=C(CSc1nc2c([nH]c3ccccc32)c(=O)n1-c1ccc(Cl)cc1)N1CCOCC1,42%,52%[57 µM],nt,8%[59 µM],-6%,nt
CC(C)C[C@H]1CNC(=O)C(=O)N1C[C@H]1CCCN1C[C@H](CC(C)C)N1C[C@H](CC(C)C)N(CCc2ccccc2)C(=O)C1=O,nt,nt,-1,nt,nt,1
COCOc1ccc(C2CC(=O)c3c(OCOC)cc(OCOC)cc3O2)cc1 (stereo not given),nt,42%,-1,nt,-12%,2
Cc1nc2c(-c3ccc(Cl)cc3)cnn2c2c1CCC2,30%,78%,27,69%,28%,30
COCCn1c(=NC(=O)C(C)(C)C)sc2cc([N+](=O)[O-])ccc21,-6%,-2%,2,-10%[59 µM],-14%,-3
COC(=O)c1ccccc1NC(=O)c1nn(C)c2c1COc1ccccc1-2,?,43%,nt,-34%[59 µM],-5%,nt
O=C(/C=C/c1cccs1)NC(=S)NNC(=O)Cc1cccs1,9%,26%,-22,4.5µM*,-5%,-23
COc1cccc(/C=N/n2c(=S)n(C)c3cc(C)c(C)cc32)c1OC,-4%[57.1 µM],7%,0,?,-31%,5
O=S1(=O)C[C@@H]2N=C(N/N=C/c3ccccc3)S[C@@H]2C1,-4%,3%,0,?,-12%,-6
O=C(O)c1ccc(N/N=C/C(Br)=C/c2ccccc2)cc1,-34%,-3%,-12,50µM*,?,-13
OC(c1ccccc1)(c1nc(/C=C/c2ccc(C(F)(F)F)cc2)cs1)C(F)(F)F (stereo not given),nt,nt,11,nt,nt,13
SMILES,BAZ2B inh,HP1b chromo inh,Six1-Eya2 blk,G9a inh,JMJD2A Tudor,CtBP-E1A blk
CN1CCN(NC(=O)c2cccs2)CC1,-14%,30%,-3,-33%,-8%,-11
CC(=O)N/C(=C\c1ccccc1)C(=O)NC(C)C(=O)O (stereo not given),-21%,20%,4,56µM*,-2%,-1
COc1ccc(OC)c2c(C)cc(N3CCN(C(=O)c4ccc(C)cc4)CC3)nc12,50µM*,-36%,11,?,?,-6
Cc1ccc(NC(=O)CCc2c(C)nc3ncnn3c2C)cc1,7%,36%,-7,25%[59 µM],8%,-2
O=C(COc1ccc(Cl)cc1Cl)Nc1ccc(C(=O)OC2CCCCC2)cc1,8%,32%,nt,41%[59 µM],-4%,nt
COc1ccc(C2C(C(=O)c3cccs3)=C(O)C(=O)N2c2nnc(C)s2)cc1OC (stereo not given),50µM*,24%,0,?,79µM*,0
CSc1nccc(NC(=O)c2cccc(Br)c2)n1,0%,90%,10,35%[0.501 µM],22%,9
COc1cccc(CNC(=O)c2ccc3c(c2)nc2n3CCC(C)C2)c1OC (stereo not given),-2%,20%[57 µM],nt,-5%[59 µM],-13%,nt
CCOC(=O)c1[nH]c2ccccc2c1NC(=O)CC(C)(C)C,0%,41%,1,50µM*,-10%,6
Cn1c(=O)n(C)c2cc(/C=C3/SC(=O)N(CC(=O)N4CCOCC4)C3=O)ccc21,50µM*,14%,-6,-2%,-2%,2
O=[N+]([O-])c1ccc(N2CCN(Cc3ccc4c(c3)OCO4)CC2)nc1,?,1%,-17,nt,?,-13
Cc1nc(N)sc1-c1csc(Nc2cc(N(C)C)ccc2Cl)n1,nt,nt,-73*,nt,nt,?
CCOc1ccc(CCNC(=O)CSC(=S)N2CCCC2)cc1OCC,7%,-5%,-1,40µM*,?,6
N=c1n(CCN2CCCC2)c2ccccc2n1CC(O)c1ccco1 (stereo not given),?,1%,0,?,-18%,-3
CC(=O)Nc1ccc(SCC(=O)NNC(=O)CN(C)S(=O)(=O)c2ccc(C)cc2)cc1,0%,94%,11,45µM*,-4%,2
CCN1CCc2c(C#N)c(NCc3ccccc3)nc(N(CC)CC)c2C1,?,-14%,-16,50µM*,?,-20
CC1CCN(S(=O)(=O)c2ccc(C(=O)Nc3nnc(C4CC4)o3)cc2)CC1,50µM*,57%,-14,26%,1%,-20
CC(=O)c1cccc(NC(=O)N2CCC(NC(=O)C3CCCCC3)CC2)c1,4%,40%,0,18%,2%,-3
